Data from the supplement of paper PMC10338343.
± gives the standard deviation.

Tested on: EfPiwi piRISC loaded with L1MC piRNA (26 nt)
Assay: pre-steady-state target cleavage rate (min^-1); auxiliary factor: 500 nM Ephydatia muelleri Gtsf1; guide: L1MC piRNA 5'p-UAACUAAAUACUAUGCAAGCUGUAGG; MIWI and MILI are mouse PIWI proteins and EfPiwi is from a freshwater sponge; tags in brackets are library labels; higher = faster piRNA-guided slicing of the target
How it was run: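 Active affinity-purified piRISC carrying one synthetic guide (1 nM) was mixed with a transcribed, DNA-blocked target RNA library […] in HEPES–potassium acetate buffer at 33 °C for 0–8 or 0–960 min, with or without 500 nM GTSF1 partner protein. Uncleaved targets were then sequenced and normalised to depth and to weakly complementary targets. Three trials were pooled, and k3 was capped at 0.0001 min^-1. A burst-and-steady-state fit was applied to obtain the pre-steady-state cleavage rate.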

| Sequence | pre-steady-state target cleavage rate |
| --- | --- |
| UCCUGGUACACCUUGCAUAGUAUUUAGUAA | 0.00351 ± 0.0028 |
| UCCUCCUACAGCAUGCAUUGUAUUUAGUUA | 0.0134 ± 0.0043 |
| UCCUGGAUGUGCUUGCAUAGUAUUUAGCUA | 0.00363 ± 0.0021 |
| UCCUCCUACAGCUUGCUUUGUAUUUAGUUA | 0.0093 ± 0.0052 |
| UCCUGGAAGAGCUUGCAUAGUAUUUAGUAA | 0.00426 ± 0.0021 |
| UCCUGCUACUGCUUGCAUAGUAAUUAGUUA | 0.00587 ± 0.0019 |
| UCCUCCUACAGCUUGCAUAGUAUAUAGAAA | 0.00329 ± 0.0015 |
| UCCUGGAUCUCGUUGCAUAGUAUUUAGUUA | 0.0466 ± 0.011 |
| UCCUGGAUGUGCUUGCAUUCAUAAAUCAAA [g13:g20:cont:t1A] | < 0.0001 |
| UCCUGGUACAGCUUCCAUAGUAUUUAGAAA | 0.00336 ± 0.0013 |
| UCCUGGAUGUCGUUGCAUAGAUAAAUCAAA [g11:g18:cont:t1A] | < 0.0001 |
| UCCUGGAUCAGCUUGCAUAGUUUUUAGUAA | 0.00477 ± 0.0025 |
| UCCUGGAUGUCGAACCAUAGUAUUUACGUUA | < 0.0001 |
| UCCUCCUACAGCUUGCUUAGUAAUUAGUUA | 0.0113 ± 0.0049 |
| UCCUGGAACAGCUUGGAUAGUAUUUACAAA | 0.00254 ± 0.0019 |
| UCCUGCUACAGCUUGCAUAGUAUUGUAGUUA | 0.00279 ± 0.0016 |
| UCCUGCUACAGCUUGCAUAAGUAUUUAGUUA | 0.00273 ± 0.0019 |
| UCCUGGAUGAGCUUGCAUUGUAUUUAGAAA | 0.00384 ± 0.0021 |
| UCCUGGAUCAGGUUGCAUAGUAUUUAGUAA | 0.00537 ± 0.0021 |
| UCCUGGAUGUGCUUGCAUAGUAUUUAGCUUA | 0.00517 ± 0.003 |

| Sequence | pre-steady-state target cleavage rate |
| --- | --- |
| UCCUGGUACAGCGUUGCAUAGUAUUUAGUUA | 0.00749 ± 0.0028 |
| UCCUGGAUCAGCUUGCAUAGUAAUUAGUAA | 0.00487 ± 0.0027 |
| UCCUGCUAAAGCUUGCAUAGUAUUUAGUUA | 0.00411 ± 0.0014 |
| UCCUCCUACAGGUAGCAUAGUAUUUAGUUA | 0.0265 ± 0.006 |
| UCCUCCUUCAGCUUGCAUAGUAUUUAGUUA | 0.158 ± 0.041 |
| UCCUGGUACAGCUUCGAUAGUAUUUACAAA | 0.00595 ± 0.0049 |
| UCCUCCUACAGCUUCCAUAGUAUUUAGAAA | 0.00369 ± 0.0018 |
| UCCUGGAUGUGCUUGCAUAGUAUUUACUAA | 0.146 ± 0.073 |
| UCCUGCUUCACCUUGCAUAGUAUUUAGUUA | 0.0076 ± 0.0034 |
| UCCUGGAUCAGCUUGCAUAGUAUUUAGUA | 0.00808 ± 0.0034 |
| UCCUCCUUCACCUUGCAUAGUAUUUAGUUA | 0.0605 ± 0.021 |
| UCCUGCAACAGCUUGCAUAGUAUUUAGUUA | 0.0741 ± 0.018 |
| UCCUCCUACAGCUUGCGAUAGUAUUUAGUUA | 0.00839 ± 0.0023 |
| UCCUGGAUGUCGAACCAUGGUAUUUAGUUA | < 0.0001 |
| UCCUGGAUCAGCUUGCAAAGUUUUUAGUUA | 0.00491 ± 0.0036 |
| UCCUGCUACUCGUUGCAUAGUAUUUAGUUA | 0.00936 ± 0.0038 |
| UCCUGGUACAGCUUGCAUAGAAUUUAGAAA | 0.00253 ± 0.0021 |
| UCCUGGAUGUCGAACGUAUCUAUGUAGUUA | < 0.0001 |
| UCCUGCUACAGGUUGCAAAGUAUUUAGUUA | 0.0385 ± 0.0096 |
| UCCUCCUACAGCUUGCAUAGUAUUUAGUUG [g2:g26:cont:t1G] | 0.00723 ± 0.0029 |
